Shown are actives, neighbours in structure and some others; about 1.1% of the full set was active somewhere.
BioA inh – M. tuberculosis BioA enzyme inhibitors, primary screen, biochemical, plate reader, single point, HTS; 7,8-diaminopelargonic acid synthase BioA (Mycobacterium tuberculosis); AID 602481, 2012; actives 0.096% (n = 360,000); purified M. tuberculosis BioA enzyme; inhibition, % at 9.99 µM; in the data active = inhibition above about 40%
BJeLR lethal – MLPCN primary cell-based screen for lethality selective to Ras in HRASV12 cells. actives 0.17% (n = 300,000). inhibition, % (concentration not given with the values). BJeLR (HRASV12) viability, CellTiter-Glo ATP luminescence, 48 h; in the data active = inhibition above about 50%
Mtb betalactam – beta-lactam sensitization of Mtb H37Rv, H37Rv | inhibition, % at 25 µM | M. tuberculosis H37Rv growth with meropenem, percent inhibition | actives 0.27% (n = 330,000) | AID 434955, 2010; call rule not given here;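 also: growth measured after seven days incubation then overnight dye step; 0% = bacteria only wells and 100% = bacteria with antibiotic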
Y pestis TopoI – Yersinia pestis topoisomerase I inhibitors, primary screen, biochemical, cleavage product accumulation, plate reader, single point | activity, % at 10 µM | AID 504884, 2011 | Y. pestis Topo-I cleavage product accumulation | actives 0.064% (n = 360,000); in the data active = activity above about 50%, passing the limit was not always enough
RecA intein inh – Mtb RecA intein splicing inhibitors, primary screen, biochemical, fluorescence, HTS; actives 0.75% (n = 290,000); cell-free RecA intein splicing; inhibition, % (concentration not given with the values); Protein RecA (Mycobacterium tuberculosis (strain ATCC 25618 / H37Rv)), P9WHJ3; AID 2221, 2009; in the data active = inhibition above about 30%;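 also: 0% = vehicle wells and 100% = reference inhibitor control wells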
Target sequence (P9WHJ3 whole entry, looked up): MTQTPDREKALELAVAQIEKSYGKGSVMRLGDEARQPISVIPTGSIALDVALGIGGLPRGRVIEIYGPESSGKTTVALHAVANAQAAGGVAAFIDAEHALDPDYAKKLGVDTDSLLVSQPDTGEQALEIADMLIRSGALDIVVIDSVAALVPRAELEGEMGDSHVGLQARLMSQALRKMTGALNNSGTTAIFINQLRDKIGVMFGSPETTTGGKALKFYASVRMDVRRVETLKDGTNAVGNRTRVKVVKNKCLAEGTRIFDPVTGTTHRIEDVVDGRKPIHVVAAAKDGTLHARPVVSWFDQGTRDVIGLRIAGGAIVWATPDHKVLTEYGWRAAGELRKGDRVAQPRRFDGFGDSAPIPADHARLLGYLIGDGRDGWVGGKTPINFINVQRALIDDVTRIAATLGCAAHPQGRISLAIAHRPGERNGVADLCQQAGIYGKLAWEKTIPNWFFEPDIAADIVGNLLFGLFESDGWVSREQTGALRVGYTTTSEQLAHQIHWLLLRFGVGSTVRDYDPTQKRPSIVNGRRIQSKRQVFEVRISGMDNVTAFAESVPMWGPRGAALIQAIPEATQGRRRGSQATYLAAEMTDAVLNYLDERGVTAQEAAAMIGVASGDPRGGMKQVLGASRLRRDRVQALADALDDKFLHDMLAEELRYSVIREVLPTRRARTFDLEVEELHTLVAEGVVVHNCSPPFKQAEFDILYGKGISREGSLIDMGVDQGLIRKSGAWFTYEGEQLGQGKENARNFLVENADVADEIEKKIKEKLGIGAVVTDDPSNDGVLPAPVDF
CCHFV vOTU inh – CCHFV vOTU protease inhibitors, primary screen, biochemical, Pep-AMC substrate, fluorescence; AID 651958, 2012; Crimean-Congo hemorrhagic fever virus L polyprotein viral ovarian tumor (vOTU) protease …; actives 0.55% (n = 370,000); inhibition, % at 11.5 µM; in the data active = inhibition above about 30%; also: 0% = vehicle wells with enzyme and 100% = no enzyme wells
An asterisk follows results filed as active; / = not tested or not shown; ! = not confirmed by another sample.

SMILES | BioA inh | BJeLR lethal | Mtb betalactam | Y pestis TopoI | RecA intein inh | CCHFV vOTU inh
COCC(=O)N1C[C@@H](C)[C@@H](OC)CN(C)C(=O)c2cc(NC(=O)Nc3cccc(F)c3)ccc2OC[C@H]1C | 11 | / | / | / | / | /
COC(=O)[C@]12C[C@H](CC(=O)NCc3cccc(C(F)(F)F)c3)C(=O)N(Cc3ccco3)C1=C[C@H](COCc1ccccc1)O[C@@H]2C | / | / | / | / | / | 15
Cc1ccc(C(C)C)c(OCc2ccc(C(=O)N/N=C/c3cccc(O)c3O)cc2)c1 | / | 74* | 2 | 3 | 8 | 17
Cn1c(/C=C/c2ccc([N+](=O)[O-])o2)nc2ccccc2c1=O | -6 | 82* | 100 | -4 | 1 | /
O=C(C(Sc1ccccc1)c1ccccc1)N1CCN(c2ccccc2F)CC1 (stereo unspecified) | -1 | 5 | -1 | 55* | 6 | 16
C[C@@H]1CN([C@@H](C)CO)C(=O)c2cccc(NC(=O)c3ccc(-c4nccs4)cc3)c2O[C@H]1CN(C)S(=O)(=O)c1cn(C)cn1 | 4 | / | / | / | / | /
Cc1nn(CCc2nn[nH]n2)c2nc(-c3ccc(C4CCCCC4)cc3)cc(C(F)(F)F)c12 | / | 1 | / | -2 | 34* | -3
C=C(C=O)C[C@@H]1C[C@H](O)C2OC3C[C@]4(C)OC5/C=C\CC6OC7C(CC=CCC6OC5CCCC4OC3CC2O1)OC1CC2OC3CC(=O)OC3C[C@@H](C)C[C@@]2(C)OC1C[C@@H]7C (stereo partly specified) | / | 95* | -1 | / | -3 | /
COc1cc(NC(=O)c2cccs2)c(OC)cc1NC(=O)CCC(=O)Nc1ccc2ncccc2c1 | / | 58* | / | 26 | -9 | -1
CCCc1cn(CC[C@@H]2CC[C@H](NC(=O)Cc3cccnc3)[C@@H](CO)O2)nn1 | 2 | / | / | / | / | /
COCC(=O)Nc1ccc2c(c1)OC[C@@H](C)N(CC1CC1)C[C@H](C)[C@H](OC)CN(C)C2=O | -1 | / | / | / | / | /
CC(C)NC(=O)Nc1ccc2c(c1)C(=O)N([C@H](C)CO)C[C@H](C)[C@H](CN(C)C)OCCCC[C@H](C)O2 | 1 | / | / | / | / | /
COc1ccccc1NC(=O)N(C)C[C@@H]1Oc2ncc(C#CC(C)C)cc2C(=O)N([C@@H](C)CO)C[C@H]1C | -1 | / | / | / | / | /
Cc1ccc(S(=O)(=O)N[C@H]2CC[C@H](CC(=O)NCCCN(C)C)O[C@H]2CO)cc1 | -1 | / | / | / | / | /
O=C(Nc1cc(F)ccc1F)N[C@H]1C=C[C@H](CC(=O)N2CCc3ccccc3C2)O[C@@H]1CO | 0 | / | / | / | / | /
O=[N+]([O-])c1cccc2ccc(/C=C/c3ccc(Cl)cc3)nc12 | / | -6 | 26 | 4 | -14 | -12
COc1ccc(C2CC(=O)N3CN(Cc4ccco4)CSC3=C2C#N)cc1 (stereo unspecified) | 0 | 1 | 1 | -10 | 6 | 9
CCC(=O)N(C)C[C@H]1Oc2cc(-c3ccc(F)cc3)ccc2S(=O)(=O)N([C@@H](C)CO)C[C@@H]1C | 0 | / | / | / | / | /
CCCCCCCNC(=O)C1(CC2CC(c3cccc(Br)c3)=NO2)CCN(C(=O)C2CCCC2)CC1 (stereo unspecified) | 0 | 7 | -5 | 60* | 0 | 18
C[C@@H]1CCCCO[C@@H](CN(C)C(=O)CCC(F)(F)F)[C@@H](C)CN([C@H](C)CO)C(=O)c2cc(NC(=O)Nc3ccc4c(c3)OCO4)ccc2O1 | -1 | / | / | / | / | /
Cc1c(Cl)cccc1NC(=O)CSCc1cc(=O)[nH][nH]1 | / | -2 | -9 | -1 | 85* | 9
CC1Nc2ncnc(N3CCc4ccccc4C3)c2N(Cc2ccc(Br)cc2)C1=O (stereo unspecified) | -2 | 8 | 3 | 4 | 35* | 5
CCC(=O)c1ccc(OCc2ccccc2)c(OC)c1 | / | -1 | 4 | 15 | 1 | 11
FC(F)(F)c1cc(Cl)c2nc(-c3ccccc3)c(Cc3cccc(Cl)c3)n2c1 | / | / | / | / | / | 31*
Cc1nc2ccccc2c2c1C(=O)N(C(C)C)C2=O | / | 15 | -7 | 3 | 41* | -3
SMILES | BioA inh | BJeLR lethal | Mtb betalactam | Y pestis TopoI | RecA intein inh | CCHFV vOTU inh
Cc1nc2ccccc2c(=O)n1-c1ccc(C(=O)O)cc1 | 2 | -5 | -6 | 2 | 1 | 9
Fc1ccc(SCCc2ccccn2)cc1 | 0 | -2 | -2 | 50*! | 1 | 8
O=C(c1ccco1)N1CCN(c2nc(C3CC3)nc3sc4c(c23)CCCC4)CC1 | 1 | -6 | 99 | 19 | 38* | /
COc1cccc2c1C(=O)c1c(O)c3c(c(O)c1C2=O)C[C@@](O)(C(=O)CO)C[C@@H]3O[C@H]1C[C@H](N)[C@@H](O)[C@H](C)O1 | -11 | 74* | 94 | -11 | -7 | /
O=c1nc2s/c(=C\c3ccc(-c4ccccc4[N+](=O)[O-])o3)c(=O)n2nc1-c1ccccc1 | / | 8 | / | -9 | 64* | -2
C[C@H](CO)N1C[C@H](C)[C@H](CN(C)C(=O)Nc2ccc(F)cc2)Oc2c(NC(=O)c3ccncc3)cccc2C1=O | -4 | / | / | / | / | /
CN(Cc1ccc(Cl)s1)C(=O)CCl | / | 38 | 100 | 0 | 43* | 2
C[C@@H]1CN([C@H](C)CO)C(=O)c2cc(C#C[C@@H](C)O)cnc2O[C@H]1CN(C)Cc1ccccn1 | 0 | / | / | / | / | /
O=C(NCc1ccccc1)c1cccc(COc2cc(Cl)ccc2Cl)c1 | 0 | 13 | -1 | -4 | 0 | -9
C[C@@H]1CCCCO[C@@H](CN(C)C(=O)Nc2ccc3c(c2)OCO3)[C@H](C)CN([C@@H](C)CO)C(=O)c2cc(NC(=O)Nc3ccc(C(F)(F)F)cc3)ccc2O1 | 4 | / | / | / | / | /
Cn1c(/C=N/Nc2nc3ccccc3[nH]2)nc2ccccc21 | / | -1 | 98 | -13 | 7 | 22
COc1ccc(CNc2nc(-c3ccccc3)nc3ccccc23)cc1OC | 1 | -3 | 2 | 1 | 5 | 32*
CC=Cc1ccc2n(c1=O)C[C@H]1[C@H](CO)[C@@H](C(=O)N3CCCCC3)[C@@H]2N1C(=O)C1CCC1 (mixture of isomers) | -2 | / | / | / | / | /
O=C1C(Cl)=C(Nc2ccccc2)C(=O)c2ccccc21 | 3 | 9 | 1 | 2 | 2 | 22
CC(C)NC(=O)Nc1ccc2c(c1)C(=O)N([C@H](C)CO)C[C@@H](C)[C@H](CN(C)S(=O)(=O)c1ccccc1)O2 | 1 | / | / | / | / | /
C=CCn1c(SCC(=O)c2ccc(OC)cc2)nnc1-c1cc2cccc(OC)c2o1 | -2 | 4 | 3 | 67* | 3 | 14
CC(C)(C)c1ccc(C(=O)Nc2ccc(C(=O)NCc3cccnc3)cc2)cc1 | 1 | 82* | 66 | 5 | / | 3
Cc1ccc2[nH]cc(C(=O)CCl)c2c1 | / | 54* | 91 | -4 | 28 | -2
CCCCn1c(NC(=O)c2ccc(F)cc2)c(C#N)c2nc3ccccc3nc21 | / | -3 | 5 | / | 25 | /
COc1ccc(S(=O)(=O)N2CCOCC2)cc1NC(=O)CCNC(=O)c1ccc(Cl)cc1 | 0 | / | / | -3 | / | 16
COC(=O)CC1=NN(c2ccc(OC)cc2)C(=O)C1 | / | 1 | 1 | 0 | 72* | -2
Cn1cnc([N+](=O)[O-])c1Sc1ccc(C(C)(C)C)cc1 | -2 | -8 | 43 | -9 | 31* | 12
O=C([C@H]1[C@H](CO)[C@H]2Cn3c(ccc(C4=CCCC4)c3=O)[C@@H]1N2C(=O)c1cccnc1)N1CCOCC1 | 1 | / | / | / | / | /

Screens from PubChem.
